Pf Dd2 growth – qHTS Primary assay for Inhibitors of Plasmodium falciparum Dd2 growth in vitro; P. falciparum Dd2 growth, SYBR Green, 72 h; Potency, µM (top dose mostly 28.9 µM), inactives show at the top dose activity, negative = inhibition, usual class: inhibitors; 120,000 compounds, 4.3% hits; AID 1347417, 2020; active = well fitted inhibition curve with a large enough effect;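 note: plate controls were DMSO vehicle for no effect and reference drug for full effect; nearly all actives have a fitted effect of over 65% in size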
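Readout: SYBR Green fluorescence, 485 nm excitation, 535 nm emission, after ~16 h lysis at 37C. Before that, Dd2-infected red cells (2.5% hematocrit) grew 72 h with compound, 29 uM top final concentration.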
* = called active by the depositor; i = inactive; [ ] = remark or other dose. This excerpt belongs to a sample that is enriched for hits. Potency is the fitted concentration of half-maximal effect.

SMILES | Pf Dd2 growth
CNC(=O)N1CCC(Cc2noc(C3CCOCC3)n2)C1 (stereo not given) | 2%
CCN(CC)S(=O)(=O)c1ccc(NC(=O)Cn2ncc3c([nH]c4ccccc43)c2=O)cc1 | 45%
CC1(C(=O)Nc2ccccc2)CN(Cc2ccccc2)Cc2ccc(N3CCOCC3)nc21 (stereo not given) | i
CN(Cc1ccc(OC(F)(F)F)cc1)Cc1ccccc1C(F)(F)F | -18%
CCCN(CCC)CCCNC(=O)c1cn(CC)c2ccc(S(=O)(=O)N3CCc4ccccc4C3)cc2c1=O | -18%
O=C1CCC(=O)N1CC(=O)N1CCCCCC1c1nnc(-c2ccccc2)o1 (stereo not given) | 1%
CC(C)c1ccc(CC(=O)N2CCCc3ncc(C(=O)Nc4cccc(Cl)c4)cc32)cc1 | 13µM*
CCOC(=O)c1c(C)oc2nc(C)nc(NCC3CCN(Cc4ccc(Cl)cc4)CC3)c12 | 13µM*
COCc1cc(C[C@@H]2CC[C@H](O)[C@@H](CNC(=O)C(C)(C)C)O2)no1 | 36%[44.1 µM]
CCN1CCN(c2cc(C)c3cc(NC(=O)/C=C/c4cccc(Cl)c4)ccc3n2)CC1 | 3.2µM*
Cc1cccc(NC(=O)CSc2nc(-c3ccccc3Cl)nc3c2Cc2c(CO)cnc(C)c2O3)c1C | -1%
Cc1oc2ccn(Cc3cccc(F)c3)c(=O)c2c1C(=O)N(C)Cc1ccccc1 | i
Cc1ccc(Cl)cc1NC(=O)C1CCC(CNS(=O)(=O)c2cccc3nsnc23)CC1 (stereo not given) | 3.5µM*
Cc1onc(-c2cnn(C)c2NCc2ccccc2)c1C(=O)N1CCC(c2ccccc2)CC1 | i
COCC1CN(S(=O)(=O)c2cc(Cl)ccc2OC)CC12CCNCC2 (stereo not given) | -25%
c1ccc(Cn2nc(C3CCOC3)nc2-c2ccoc2)cc1 (stereo not given) | -2%
Cc1ccc(C(=O)N2C[C@@H](CO)[C@H](c3ccccn3)C2)c(=O)[nH]1 | 30%
COc1ccc(CN(C)C(=O)C2(C)CCOCC2)cc1 | 19%[44.1 µM]
COCC1CN(C(C)=O)CC12CCN(Cc1sccc1C)CC2 (stereo not given) | 3%
O=C1NCCCCCCN(C(=O)Nc2ccccc2)[C@H]2C[C@H](c3nc(-c4cccnc4)no3)C[C@@H]12 | -12%
CC(C)NC(=O)C[C@@H]1C[C@H]2O[C@H](CNC3CCC3)[C@@H](O)[C@H]2O1 | 32%[44.1 µM]
COCC(=O)NC1CCC12CCN(C(=O)C1(c3ccccc3)CC1)CC2 (stereo not given) | -7%
Cc1ccc(-c2cc(C(=O)NCCN3CCN(C)CC3)n(C)c2)cc1 | -15%
CCn1cc(S(=O)(=O)N2CCC(Cc3nc(-c4cccnc4)n[nH]3)C2)cn1 (stereo not given) | i
COc1cc2c(cc1OC)C(CNC(=O)C1CCCC1)N(C(=O)Nc1cccc(C)c1)CC2 (stereo not given) | 11µM*
SMILES | Pf Dd2 growth
Cc1ccccc1C(=O)N(C)Cc1cccc(C(F)(F)F)c1 | 14µM*
O=C1NCc2ccccc2CC12CCCN(Cc1ccncc1)C2 (stereo not given) | -21%
Cc1ccc(C(=O)N2CCN(C(=O)c3nnn4c3COC(c3ccc(Cl)cc3)C4)CC2)c(C)c1 (stereo not given) | -2%
COCc1cc(CNC(=O)Cn2ncc3ccccc3c2=O)[nH]n1 | -1%
N#Cc1ccc(C(=O)N2CC[C@H]3C(=O)NCCCCCCN(Cc4ccncc4)[C@@H]3C2)cc1 | 1%
COc1ccc(Cl)c2sc(NC(=O)c3ccc(S(=O)(=O)N4CCCC4)cc3)nc12 | 2%
Cc1ccc(C)c(Cn2c(=O)n(Cc3ccc(C(=O)NC4CCN(Cc5ccccc5)CC4)cc3)c(=O)c3ccccc32)c1 | -3%
Cc1ccc(C(=O)N[C@H]2CO[C@H]3[C@@H]2OC[C@@H]3Nc2nccc(C(C)(C)C)n2)cc1 | 11µM*
CCC1CCc2c(sc(NC(=O)C3c4ccccc4Oc4ccccc43)c2C(=O)OC)C1 (stereo not given) | 13µM*
COc1cccc(CC(=O)N2CCCC(c3nc(C4CCOCC4)no3)C2)c1 (stereo not given) | 29%
Cn1nc(C2CCCN2)c2c(C(=O)N3CCOCC3)cc(C3CC3)nc21 (stereo not given) | 0%
COc1ccc(-c2ccccc2NC(=O)C2CCCN(Cc3ccccc3O)C2)cc1 (stereo not given) | 2.8µM*
CC(C)NS(=O)(=O)c1ccc2c(c1)nc(-c1ccc(CO)o1)n2C(C)C | 7%
COc1ccc(C2C=C(c3cccc(OC)c3)Nc3c(C(=O)Nc4ccccc4)cnn32)cc1 (stereo not given) | 13µM*
COC(=O)c1ccccc1NC(=O)N1CCc2c(sc3c2CCCC3)C1c1ccc(F)cc1 (stereo not given) | i
CCOCc1nc(C2CCCN(C(=O)Nc3cccc(F)c3C)C2)no1 (stereo not given) | 4%
Cc1cc(C)cc(-c2ccc(C=O)cc2)c1 | -11%[44.1 µM]
CCn1c(=O)c2c(cc(C)n2C)n(CC(=O)Nc2ccccc2F)c1=O | i
CC(C)(C)OC(=O)N1CCC(c2c(C(=O)NCc3ccccn3)cnn2-c2ccccc2Cl)CC1 | i
CN(Cc1cccc(CCN)c1)Cc1cccc2ncccc12 | 7.1µM*
O=C1C(OCC2CC2)C2(CCCCC2)N1C1CCN(Cc2cccnc2)CC1 (stereo not given) | 8.9µM*
Cc1cc2cc(-c3c(C)noc3C)nc(NCC3CC3)c2o1 | i
COc1ccc(NC(=O)Cn2c(=O)c(-c3noc(C)n3)c3n(c2=O)CCCC3)cc1OC | i
COc1ccc(Nc2nc3ccc(Cl)cc3nc2-n2nc(C)cc2C)cc1 | 44%
COCC(=O)N[C@@H]1CN(C(=O)Nc2ccccc2F)CC[C@@H]1c1nc(C)no1 | i[5.79 µM]
SMILES | Pf Dd2 growth
O=C1NC(C(=O)NC2CCCCC2)Cn2cccc21 (stereo not given) | 31%
CCn1cc(C(=O)NCc2ccccc2Cl)c(=O)c2cc(S(=O)(=O)N3CCCCCC3)ccc21 | -17%
CCN1c2cc(C(=O)Nc3ccc(N(C)C)cc3)ccc2C(=O)N2CCCCC21 (stereo not given) | i
Cc1ccccc1C(=O)Nc1nnc(S(=O)(=O)N2c3ccccc3CC2C)s1 (stereo not given) | -12%
COc1cccc(CN2CCc3c(cc(C(=O)NCc4ccccn4)n3C)C2)c1 | 0.89µM*
O=C(Cn1ccn2nc(-c3ccc(F)cc3)c(CO)c2c1=O)NCc1ccc2c(c1)OCO2 | 28%
O=C1CC[C@@H](C(=O)N2CCc3onc(C(c4ccccc4)c4ccccc4)c3C2)N1 | i
c1ccc(-c2nnc3n2CCN(Cc2ccsc2)C3)cc1 | -23%[44.1 µM]
O=C1Nc2ccccc2CC12CN(Cc1ccc(C(F)(F)F)cc1)C2 | 54%
O=C(CC1CCN(C(=O)C2(c3ccccc3)CC2)C1)NC1CC1 (stereo not given) | 18%
CN(Cc1cccnc1)c1ccc2ncc(Nc3ccc4c(c3)OCO4)n2n1 | 7.9µM*
COC(=O)c1ccc(Cl)cc1NC(=O)N1CCC(CN2CCCC2)CC1 | -1%
Cc1ncsc1CCC(=O)NCc1cc2n(n1)CCN(C(=O)N(C)C)C2 | 9%
Cc1nc(N2CCCC2)c2c(C(=O)N3CCN(c4ccccc4)CC3)c(C)oc2n1 | -16%
Cc1cccc(-c2nc3c4ccccc4nc(NCc4ccc(F)cc4)n3n2)c1 | -16%
CCn1ccc(C(=O)N2CCC(N3C(=O)C(O)C34CCCCC4)CC2)n1 (stereo not given) | -6%

Compound activity (PubChem BioAssay)
